Experimental data taken from PubChem BioAssay (NCATS).
Results filed as inconclusive are left out. Entries that show only a call come without a potency. Activity calls are given as the source filed them. The call rests on the fitted dose curve; in most records, active means well fitted inhibition curve with a large enough effect; inconclusive means small, poorly fitted or top-dose-only effect; inactive means flat fitted curve, though single readings scatter.

What follows are molecules tested on Zika virus NS2B-NS3 protease (assay: Primary screen GU AMC qHTS for Zika virus inhibitors (AID 1347154; further: nearly all actives have a fitted effect of over 70% in size)). Conditions: Zika NS2B-NS3 unlinked protease, AMC fluorogenic substrate; series mostly up to 54.1 µM.
In short: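 Unlinked Zika NS2B hydrophilic domain–NS3 protease complex at 25 nM in 10 mM Tris-HCl pH 8.0, 0.01% Tween 20, with an AMC peptide substrate. Fluorescence change (340/450 nm) over 15 min at room temperature, normalized to controls, fitted to 4-parameter Hill.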
Potency means the concentration at half of the fitted maximal effect.

Structure (SMILES)	Potency
O=c1n(Cl)c(=O)n(Cl)c(=O)n1Cl	inactive
C[C@H]1CNCCc2ccc(Cl)cc21	inactive
CC[C@H](O)C(C[C@H](C)N(C)C)(c1ccccc1)c1ccccc1	inactive
CCC1(c2ccccc2)CCC(=O)NC1=O (configuration not stated)	inactive
CCC(=O)OC1(c2ccccc2)CCN(C)CC1	inactive
OC(O)C(Cl)(Cl)Cl	inactive
Cc1ncc2n1-c1ccc(Cl)cc1C(c1ccccc1F)=NC2	inactive
O=C(N[C@@H]1N=C(c2ccccc2F)c2cccc3c2N(CC3)C1=O)c1cc2ccccc2[nH]1	inactive
O=C(CCCN1CCC(n2c(=O)[nH]c3ccccc32)CC1)c1ccc(F)cc1	inactive
CCC(OC(C)=O)C(CC(C)NC)(c1ccccc1)c1ccccc1 (configuration not stated)	inactive
CN(C)CCc1c[nH]c2ccccc12	inactive
CCc1cc(OC)c(C[C@H](C)N)cc1OC	inactive
NC(=O)OCCCc1ccccc1	inactive
Nc1ccc(N)cc1	inactive
CN1CCc2cc(Cl)c(O)cc2[C@H]2c3ccccc3CC[C@@H]21	inactive
CC(C)[N+](C)(CCC(C(N)=O)(c1ccccc1)c1ccccc1)C(C)C	inactive
Cc1c(Cl)c(=O)oc2cc(OP(=O)(OCCCl)OCCCl)ccc12	14.4 µM (active)
COc1ccc(OC)c(CC(C)N)c1 (configuration not stated)	inactive
CC#C[C@]1(O)CC[C@H]2[C@@H]3C[C@H](C)C4=CC(=O)CC[C@]4(C)[C@H]3CC[C@@]21C	inactive

Structure (SMILES)	Potency
CCN(Cc1ccc(Cl)nc1)/C(=C/[N+](=O)[O-])NC	inactive
COc1cc(C[C@@H](C)N)c(OC)cc1Br	inactive
CCOC(=O)c1ncn2c1CN(C)C(=O)c1c(I)cccc1-2	inactive
CNC(C)Cc1ccccc1OC (configuration not stated)	inactive
C=CCOC(Cn1ccnc1)c1ccc(Cl)cc1Cl (configuration not stated)	inactive
CN1CCC(N(Cc2ccccc2)c2ccccc2)CC1	inactive
Cc1nnc2n1-c1sc(CCC(=O)N3CCOCC3)cc1C(c1ccccc1Cl)=NC2	inactive
COP(=S)(OC)Oc1ccc(Sc2ccc(OP(=S)(OC)OC)cc2)cc1	inactive
C[C@H](CN1CCOCC1)C(C(=O)N1CCCC1)(c1ccccc1)c1ccccc1	inactive
COCC(=O)N(c1c(C)cccc1C)C(C)C(=O)OC (configuration not stated)	inactive
CC(C)(O)C(Cl)(Cl)Cl	inactive
CCCCC1C(=O)NC(=O)N(C2CCCCC2)C1=O (configuration not stated)	inactive
COc1cc(CC(C)N)cc2c1OCO2 (configuration not stated)	inactive
CC1COC2(c3ccccc3Cl)c3cc(Cl)ccc3NC(=O)CN12 (configuration not stated)	inactive
COc1ccc2[nH]cc(CCN(C(C)C)C(C)C)c2c1	inactive
O=C(CCl)c1ccc(Cl)cc1Cl	inactive
CN1C(=O)[C@@H](NC(=O)c2cc3ccccc3[nH]2)N=C(c2ccccc2)c2ccccc21	inactive
CC(CC(C(N)=O)(c1ccccc1)c1ccccc1)N(C)C (configuration not stated)	inactive
